Screens: PubChem BioAssay, National Center for Advancing Translational Sciences (NCATS)
CHX counter: affects cycloheximide protein synthesis inhibition readout, counter-screen | cell reporter, cycloheximide protein synthesis inhibition counterscreen | hit rate 12% among 300,000 | max response, %; in the data active = max response mostly above about 13%, no sharp cut-off; inactive = mostly below about 14%; note: read at 38.3 µM for the half of the compounds with a filed dose; 0% is about no effect
Pf growth 96h: P. falciparum growth inhibition at 96 hour, primary screen for plastid delayed-death inhibitors | P. falciparum luciferase reporter growth, 96 h | Potency, µM (titrated, usually from 28.7 µM), inactives show top-dose activity change, negative = inhibition, actives largely listed as inhibitors | hit rate 6.9% among 320,000; note: potency is the fitted concentration of half-maximal effect; % is set by controls: 0 for no effect and ±100 for the full control effect
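Erythrocytes infected with luciferase-expressing P. falciparum were dispensed at 2% hematocrit and 0.05% parasitemia (final), then incubated with compounds 96 hours at 37 C in 5% CO2. Luminescence after detection reagent addition reported growth.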
Shiga toxin inh: Shiga toxin inhibition. Vero cells, Shiga toxin protein synthesis inhibition reporter. inhibition, % at 38.7 µM. AID 2315. hit rate 9.2% among 290,000; in the data active = inhibition mostly above about 28%, no sharp cut-off; inactive = mostly below about 43%; note: 0% is about no effect
Pf growth 48h: inhibits P. falciparum growth in the first generation, 48 h; P. falciparum luciferase growth in erythrocytes, 48 h; Potency, µM (series often up to 28.7 µM), without a hit: at the highest dose activity change, negative = inhibition, actives largely listed as inhibitors; hit rate 5.9% among 310,000; AID 504832; note: potency is the fitted concentration of half-maximal effect; % is set by controls: 0 for no effect and ±100 for the full control effect
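Erythrocytes infected with P. falciparum carrying an integrated firefly luciferase reporter (2% hematocrit, 0.1% parasitemia final) were exposed to compounds in RPMI 1640 with 0.5% Albumax at 37 C, 5% CO2. Growth inhibition was scored as reduced luminescence.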
HCMV antiviral: human cytomegalovirus inhibition; HFF cells, HCMV-luciferase reporter, 72 h; active compounds read low; activity change, negative = inhibition, % at 57.5 µM; hit rate 4.5% among 410,000; AID 1259415; in the data active = activity change below about -60%; inconclusive = no clear call, values can overlap the other calls; inactive = above about -39%; note: % is set by controls: 0 for no effect and ±100 for the full control effect
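HFF cells seeded 16 h at 37C, treated with compounds, infected with luciferase-reporter HCMV at MOI 1 PFU/cell; luciferase read at 72 h post infection, normalized to buffer-only and Salinomycin controls.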
Starred values were filed as active, the others as inactive. This is a sample that favours compounds with a hit; in the whole collection about 20% have one here. Unless noted, calls come from the whole dose curve; as a rule, active = well fitted inhibition curve with a large enough effect; inconclusive = small, poorly fitted or top-dose-only effect, or another doubt; inactive = no such curve, though single readings can be large or run the other way.

How did CCOc1cc(/C=C2/NC(=O)N(Cc3ccccc3F)C2=O)ccc1O do in these assays?
CHX counter: 1; Pf growth 96h: inconclusive; Shiga toxin inh: 15; Pf growth 48h: inconclusive; HCMV antiviral: -61*

How did CCCNC(=O)c1cccc(COc2ccccc2OC)c1 do in these assays?
CHX counter: 50*; Pf growth 96h: 13%; Shiga toxin inh: 123*; Pf growth 48h: 358%; HCMV antiviral: 37

How did Cc1ccc(C)c(OCCSc2nnc(-c3cccnc3)n2N)c1 do in these assays?
CHX counter: -2; Pf growth 96h: -25%; Shiga toxin inh: -3; Pf growth 48h: -9%; HCMV antiviral: -30

Results for COc1cc(C(=O)NC(=S)Nc2nc(-c3ccc(F)cc3)cs2)cc(OC)c1OC ?
CHX counter: 1; Pf growth 96h: 2%; Shiga toxin inh: 9; Pf growth 48h: 3%; HCMV antiviral: 7

What do the screens show for `COCCn1c(=NC(=O)c2ccc(S(=O)(=O)N3CCc4ccccc4C3)cc2)sc2cc(S(N)(=O)=O)ccc21`?
CHX counter: -5; Pf growth 96h: 7.4µM*; Shiga toxin inh: -8; Pf growth 48h: inconclusive; HCMV antiviral: -19

How did Cc1cc(F)ccc1S(=O)(=O)N1CCCCC1CCNC(=O)C(=O)NCc1ccccn1 (configuration not stated) do in these assays?
Pf growth 96h: inconclusive; Pf growth 48h: inconclusive; HCMV antiviral: -11

How did COc1ccc(C2=C(C)C(N3CCC(C(=O)Nc4ccc(F)cc4C)CC3)=NS2(=O)=O)cc1 do in these assays?
HCMV antiviral: 18

How did Nn1c(SC/C=C/c2ccccc2)nnc1-c1ccncc1 do in these assays?
CHX counter: -2; Shiga toxin inh: -14; Pf growth 48h: -10%; HCMV antiviral: -69*

Results for CCC(C)(C)n1nnnc1C(c1ccc(F)cc1)N1CCN(C(=O)c2ccco2)CC1 (configuration not stated) ?
CHX counter: -5; Pf growth 96h: -29%; Shiga toxin inh: -3; Pf growth 48h: -17%; HCMV antiviral: -24

Results for C[C@@H](N)[C@@H](O)c1ccc(O)c(O)c1 ?
Pf growth 96h: 0.6µM*; Pf growth 48h: 0%

What do the screens show for `CCCCn1c(N)c(N(C)C(=O)C2CC(=O)N(Cc3ccco3)C2)c(=O)[nH]c1=O` (configuration not stated)?
HCMV antiviral: 2

Results for O=C(COc1ccc(Cl)cc1Cl)N/N=C/c1ccc(OC2OC(CO)C(O)C(O)C2O)cc1 (configuration not stated) ?
CHX counter: 3; Pf growth 96h: -7%; Shiga toxin inh: 4; Pf growth 48h: 0%; HCMV antiviral: -79*

What do the screens show for `CC(C)(C)n1ncc2c(=O)n(CC(=O)c3ccc(Cl)cc3)cnc21`?
CHX counter: 78*; Pf growth 96h: inconclusive; Shiga toxin inh: 84*; Pf growth 48h: 142%; HCMV antiviral: 83

Results for CS(=O)(=O)N1CCc2cc(C(=O)Nc3ccc(Cl)c(C(F)(F)F)c3)ccc21 ?
HCMV antiviral: -71*

What do the screens show for `CCOC(=O)c1cc(-c2ccc(N3CCOCC3)cc2)nn1-c1ccc(F)cc1F`?
CHX counter: -1; Pf growth 96h: 12µM*; Shiga toxin inh: -14; Pf growth 48h: 12µM*; HCMV antiviral: 35

Results for c1ccc2c(Nc3nc(-c4ccncc4)nc4ccccc34)cccc2c1 ?
CHX counter: -2; Pf growth 96h: inconclusive; Shiga toxin inh: -8; Pf growth 48h: inconclusive; HCMV antiviral: 85

What do the screens show for `CN1CCCCC1CCN1c2ccccc2Sc2ccc(S(C)=O)cc21` (configuration not stated)?
CHX counter: -6; Pf growth 96h: 1.5µM*; Shiga toxin inh: -13; Pf growth 48h: inconclusive; HCMV antiviral: inconclusive

What do the screens show for `CC(=O)Nc1ccc(NC(=O)CSc2ccc(-c3ccc4c(c3)OCO4)nn2)cc1`?
CHX counter: 18; Pf growth 96h: 79%; Shiga toxin inh: 21; Pf growth 48h: 78%; HCMV antiviral: 9

Results for Cc1cc(C)c2oc(-c3cccc(NC(=O)COc4ccccc4Cl)c3C)nc2c1 ?
HCMV antiviral: -1

How did Oc1[nH]c2ccccc2c1N=Nc1cccc(Cl)c1 do in these assays?
CHX counter: 28*; Pf growth 96h: inconclusive; Shiga toxin inh: 34*; Pf growth 48h: 97%; HCMV antiviral: 134

Results for COc1ccccc1N1CCN(C2CCCN(C(=O)CCC(C)=O)C2)CC1 (configuration not stated) ?
CHX counter: -1; Pf growth 96h: -16%; Shiga toxin inh: -3; Pf growth 48h: -5%; HCMV antiviral: 22

Results for CCOC(=O)CNC(=S)N(Cc1cccs1)C1CCCCC1 ?
CHX counter: -1; Pf growth 96h: 7.4µM*; Shiga toxin inh: 16; Pf growth 48h: 17%; HCMV antiviral: -32

What do the screens show for `COC(=O)Cn1c(=NC(=O)c2ccc(S(=O)(=O)N3CCc4ccccc4C3)cc2)sc2cc(OC)ccc21`?
CHX counter: -2; Pf growth 96h: inconclusive; Shiga toxin inh: -5; Pf growth 48h: inconclusive; HCMV antiviral: -19

What do the screens show for `COC(=O)c1cc[n+](CC(=O)c2ccccc2)cc1`?
CHX counter: 26*; Shiga toxin inh: 24; Pf growth 48h: 23%; HCMV antiviral: 2

How did O=C(N/N=C/c1cccc(OC(=O)N2CCOCC2)c1)c1cccs1 do in these assays?
CHX counter: 27*; Pf growth 96h: 4%; Shiga toxin inh: 0; Pf growth 48h: 61%; HCMV antiviral: 47

How did CCCCc1nc2cc(C(=O)NCc3nccn3CC)ccc2o1 do in these assays?
CHX counter: 50*; Pf growth 96h: -20%; Shiga toxin inh: 37*; Pf growth 48h: 35%; HCMV antiviral: -19

What do the screens show for `Cc1ccc(SCC(=O)N/N=C/c2ccco2)cc1`?
CHX counter: -1; Pf growth 96h: inconclusive; Shiga toxin inh: -5; Pf growth 48h: inconclusive; HCMV antiviral: -3

How did CCOC(=O)c1c(NC(=O)/C=C/c2ccc(Cl)cc2)sc2c1CCC(C)C2 (configuration not stated) do in these assays?
HCMV antiviral: 30

Results for Clc1ccc(-c2nc(Cc3ccccc3Cl)no2)cc1 ?
CHX counter: 15; Pf growth 96h: 5%; Shiga toxin inh: 12; Pf growth 48h: 50%; HCMV antiviral: 105

How did Cc1cc2nc(-c3ccc(SCC(=O)Nc4ccc5c(c4)OCCO5)nc3)[nH]c2cc1C do in these assays?
CHX counter: 48*; Pf growth 96h: 2.9µM*; Shiga toxin inh: 157*; Pf growth 48h: inconclusive; HCMV antiviral: -68*

Results for CCc1ccccc1NC(=O)CNC(=O)CCNC(=O)Nc1ccccc1 ?
Pf growth 96h: inconclusive; Pf growth 48h: inconclusive; HCMV antiviral: -34

What do the screens show for `C#CC1(NC(=S)Nc2cccc(OC)c2)CCCCC1`?
HCMV antiviral: 28
